# Measured values published in PubChem BioAssay AID2685 (National Center for Advancing Translational Sciences (NCATS), 2010).
# Out of some 320,000 compounds screened, about 2,100 (0.66%) were called active. Another 53% or so got no clear call; they are omitted. The call rests on the fitted dose curve; in most records, active means well fitted inhibition curve with a large enough effect in the signal ratio, with a control signal flat (not every such curve was filed as active); inconclusive means small, poorly fitted or top-dose-only effect, or effect the other way, or a change in a side signal; inactive means flat fitted curve, though single readings scatter; the % refers to the signal ratio. The list comes from a sample in which actives are over-represented; it also holds similar structures and randomly drawn compounds.
# Test: qHTS Assay for Lipid Storage Modulators in Drosophila S3 Cells;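 on cell number change: cells counted by Cell Tracker Red CMTPX staining in the red channel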; on lipid storage change, negative = inhibition: on the % scale 0 is the no-effect control and ±100 the full control effect
# Conditions: BODIPY lipid droplet fluorescence, 18-24 h, cells fed with added oleic acid; cell number change: measured here: cell count max response; series mostly up to 46.1 µM
# Outline: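 Drosophila S3 cells got compounds at several concentrations plus oleic acid (400 uM solution). Laser-scanning cytometry with 488 nm excitation read lipid droplets at 500-530 nm and cells at 575-640 nm. Percent activity was relative to 20 uM Triacsin C.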
# Potency means the concentration at half of the fitted maximal effect.
Structure (SMILES),Potency,cell number change [%],"lipid storage change, negative = inhibition"
CC1CCCCC1NC(=O)c1ccc(S(=O)(=O)N2CCCC2)cc1 (stereo not given),inactive,25.1,
COc1ccc(NC(C)=O)cc1S(=O)(=O)Nc1ccc(OCc2ccccc2)cc1,inactive,-6.41,
CC(C)C[C@H](NC(=O)NCc1ccc(Cl)cc1)C(=O)O,6.51 µM (active),-1.47,
CC(CNC(=O)CN1C(=O)c2cccnc2Oc2ccc(Cl)cc21)c1ccccc1 (stereo not given),20.6 µM (active),-20.3,
Cc1cccc2sc(NC(=O)C3CSC4(C)CCC(=O)N34)nc12 (stereo not given),inactive,14.2,
CCOc1ccc(-c2noc(-c3cccnc3)n2)cc1OCC,inactive,2.29,
CCOC(=O)Cc1csc(NC(=S)NC(=O)c2cc(OC)c(OC)c(OC)c2)n1,inactive,-1.2,
CCCc1c(C(=O)N/N=C(/C)c2ccncc2)nnn1-c1nonc1N,inactive,8.62,
CC(CNC(=O)CCCn1ncn2c(cc3occc32)c1=O)c1ccccc1 (stereo not given),inactive,24,
COc1ccc(C(=O)Nc2cc3c(cc2OC)CCCC3)cc1Br,inactive,-12.7,
C=CCN(C(=O)c1csnn1)C(C(=O)NC1CCCCC1)c1ccc(F)cc1 (stereo not given),inactive,11.7,
O=C(NCCN1CCOCC1)c1sc2cc(Cl)ccc2c1Cl,4.61 µM (active),-3.15,
Cc1ccc(-c2nnc(SCC#N)n2N)cc1,inactive,6.27,
COc1ccc(CN(CC2CCC(C(=O)O)CC2)C(=S)Nc2cc(C)cc(C)c2)cc1 (stereo not given),inactive,-1.54,
Cc1ccc(S(=O)(=O)N2CCN(C(=O)COC(=O)Cc3ccc(F)cc3)CC2)c(C)c1,inactive,-6.09,
CN1/C(=C\C(=O)c2cccc([N+](=O)[O-])c2)Sc2ccccc21,1.84 µM (active),-22.2,
O=C(COc1cc2oc(=O)c3c(c2cc1Cl)CCCC3)N1C[C@H]2C[C@@H](C1)c1cccc(=O)n1C2,1.46 µM (active),3.88,
Cc1cc(Cl)c(S(=O)(=O)NC(C(=O)O)c2ccccc2)cc1OCC(N)=O (stereo not given),inactive,6.34,
CCOC(=O)CN(C(=O)CSc1nnc(CNc2ccc(C)cc2C)n1CC)c1ccccc1,inactive,-14.6,
Cc1onc(-c2ccccc2Cl)c1C(=O)NCc1ccc(N2CCCC2=O)cc1,inactive,-1.75,
CC(Oc1cc2oc(=O)c3c(c2cc1Cl)CCC3)C(=O)NCCCN1CCOCC1 (stereo not given),inactive,14.5,

Structure (SMILES),Potency,cell number change [%],"lipid storage change, negative = inhibition"
COc1ccc2nc(N3C(=O)/C(=C/c4ccc(Cl)cc4)NC3=S)sc2c1,inactive,28.8,
Cc1ccsc1-c1nc(CN2CCCC2c2ccc(F)cc2)c(C)o1 (stereo not given),inactive,4.95,
CCn1cc(CN2CCC(n3nccc3NC(=O)c3ccc(OC)cc3)CC2)cn1,inactive,-5.94,
CSCCC(NC(=O)c1ccco1)C(=O)N(C)CC(=O)Nc1c(Cl)cccc1Cl (stereo not given),inactive,,
COC(=O)c1c(NC(=O)c2cccnc2Cl)sc(C(=O)N(C)C)c1C,inactive,7.02,
COc1ccccc1C(=O)Nc1ccc(Br)cc1C,inactive,6.15,
COCCNC(=O)C12CC3CC(CC(Cl)(C3)C1)C2,inactive,18,
Clc1ccc(C2=Nn3c(nnc3-c3cccnc3)SC2)s1,inactive,-22.1,
Cc1ccc(NC(=O)CCc2c(C)[nH]c(=O)c(C#N)c2C)cc1,inactive,16.2,
CC1Nc2ccc(C(=O)NC3CCCCC3)cc2NC1=O (stereo not given),23.1 µM (active),18.4,
CCN1CCN(Cc2ccc(NC(=O)c3ccc(C)c(NC(=O)c4ccc5n[nH]nc5c4)c3)cc2C(F)(F)F)CC1,inactive,,
COC(CNC(=O)c1ccc(N2CCc3ccccc32)c([N+](=O)[O-])c1)OC,20.6 µM (active),-26.9,
COCc1nnc(NC(=O)CSc2ccccc2)s1,inactive,-1.84,
CNC(=O)c1oc(-c2ccc(Cl)cc2)nc1C,2.59 µM (active),,
COCC(=O)Nc1ccc(Br)c(C)c1,,9.41,14.1% [at 9.22 µM] (inactive)
CCC(=O)NC1(C(F)(F)F)C(=O)Nc2c1c(=O)n(C)c(=O)n2C (stereo not given),inactive,7.51,
CCc1ccc(CNC(=O)C2CCN(S(=O)(=O)N3CCC4(CC3)OCCO4)CC2)cc1,inactive,0.101,
COc1ccc(NC(=O)CCC(=O)N/N=C/c2cccnc2)cc1,inactive,1.18,
CCOc1ccc(C(=O)NNC(=O)c2cc(S(=O)(=O)N3CCOCC3)ccc2Cl)cc1,25.9 µM (active),8.57,
COc1ccccc1NS(=O)(=O)c1ccc(C(=O)NCC(c2ccccc2OC)N(C)C)cc1 (stereo not given),inactive,13,
CC/C(O)=C(/C#N)c1nnc2n1CCCCC2,inactive,8.5,

Structure (SMILES),Potency,cell number change [%],"lipid storage change, negative = inhibition"
CCOC(=O)Cn1cnc2scc(-c3ccc(C)c(C)c3)c2c1=O,inactive,4.4,
CCCCn1c(CNC(=O)C(C)(C)C)nc2ccccc21,inactive,-1.23,
COc1ccc(OC)c(S(=O)(=O)N2CCC(C(=O)N3CCOCC3)CC2)c1,inactive,23.2,
O=c1oc(-c2cccs2)nc2ccccc12,inactive,0.728,
CC(C)c1ccc(NC(=O)N2CCOCC2)cc1,inactive,-1.06,
COc1ccc(S(=O)(=O)N(CC(=O)NCc2ccco2)c2ccccc2)cc1,inactive,,
Cc1cc(C(=O)NCCCN2CCN(c3cc(Cl)ccc3C)CC2)n(-c2ccccc2)n1,,12.1,-3.15% [at 9.22 µM] (inactive)
COc1ccc(C(c2nnnn2C(C)(C)C)N2CCN(C(=O)c3ccco3)CC2)cc1 (stereo not given),inactive,15.4,
CCN1CCc2c(sc(NC(=S)NC(=O)c3ccc(Cl)cc3)c2C(N)=O)C1,inactive,6.82,
COC(=O)c1sccc1NC(=O)CC1C(=O)NCCN1C(=O)Nc1cc(Cl)ccc1OC (stereo not given),inactive,13.4,
O=C(CCS(=O)(=O)c1ccccc1)Nc1nc2cc3c(cc2s1)OCO3,inactive,-2.46,
Cc1ccc(C(=O)OCC(=O)N2CCOCC2)cc1,inactive,-0.794,
O=C1c2ccccc2C(=O)N1CCCOc1ccccc1,inactive,-1.01,
CC1CCCN(C(=O)Cn2c3ccccc3c3nc4n(c(=O)c32)CCS4)C1 (stereo not given),7.31 µM (active),-9.4,
COc1cc(/C=C2\C(=N)N3N=CSC3=NC2=O)ccc1OS(=O)(=O)c1ccccc1[N+](=O)[O-],inactive,-11.4,
Cc1ccc(S(=O)(=O)C2(C(=O)N3CCN(c4ccccc4F)CC3)CC2)cc1,0.731 µM (active),-5.26,
CCC(=O)N1CCN(c2ccccc2NC(=O)c2ccc(-c3cccc([N+](=O)[O-])c3)o2)CC1,inactive,8.53,
Cc1ccsc1C(=O)OCC(=O)NCCNC(=O)COC(=O)c1sccc1C,,12.8,-4.96% [at 0.0737 µM] (inactive)
CSc1ccccc1NC(=O)CN(Cc1ccccc1)S(C)(=O)=O,inactive,,
CC(C)c1ccc(/C=C2\SC(=S)N(CCC(=O)N3CCCCC3CCO)C2=O)cc1 (stereo not given),inactive,-22.4,
O=C1CC(NS(=O)(=O)c2cc(F)ccc2F)CN1c1ccc2c(c1)OCCO2 (stereo not given),inactive,,
